The source of these data is PubChem BioAssay (EPA / NIEHS).

By AC50 is commonly meant the concentration giving half of the maximal activity seen.

Inconclusive results are not listed. The source made the active and inactive calls. The calls were made as follows: active = hit-call score of the fitted dose curve at least 0.9, where 1 is the maximum; inconclusive = response in the unintended direction; inactive = score below 0.9.

human Matrix Metalloproteinase-7 (MMP7), MMP7 (gene 4316), sequence (P09237 whole entry, looked up): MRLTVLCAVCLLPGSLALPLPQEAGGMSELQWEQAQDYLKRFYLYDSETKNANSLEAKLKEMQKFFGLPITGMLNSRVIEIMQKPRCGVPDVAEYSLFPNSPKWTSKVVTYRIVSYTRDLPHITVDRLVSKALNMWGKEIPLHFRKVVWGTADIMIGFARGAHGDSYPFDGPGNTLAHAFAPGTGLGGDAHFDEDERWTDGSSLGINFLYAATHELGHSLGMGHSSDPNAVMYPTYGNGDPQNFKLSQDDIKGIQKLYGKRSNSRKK
Serine/threonine-protein phosphatase PP1-alpha catalytic subunit (Homo sapiens), sequence (P62136 whole entry, looked up): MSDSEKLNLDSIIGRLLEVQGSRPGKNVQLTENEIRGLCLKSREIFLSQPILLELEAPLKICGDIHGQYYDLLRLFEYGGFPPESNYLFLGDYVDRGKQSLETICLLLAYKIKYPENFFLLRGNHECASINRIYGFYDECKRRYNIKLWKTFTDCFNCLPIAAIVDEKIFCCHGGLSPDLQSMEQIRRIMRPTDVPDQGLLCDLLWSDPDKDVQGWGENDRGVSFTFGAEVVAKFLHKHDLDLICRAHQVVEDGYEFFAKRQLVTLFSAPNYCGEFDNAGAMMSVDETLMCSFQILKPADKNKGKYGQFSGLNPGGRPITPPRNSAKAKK
human Protein Tyrosine Phosphatase Non-receptor Type 1 (PTPN1), PTPN1 (gene 5770), sequence (P18031 whole entry, looked up): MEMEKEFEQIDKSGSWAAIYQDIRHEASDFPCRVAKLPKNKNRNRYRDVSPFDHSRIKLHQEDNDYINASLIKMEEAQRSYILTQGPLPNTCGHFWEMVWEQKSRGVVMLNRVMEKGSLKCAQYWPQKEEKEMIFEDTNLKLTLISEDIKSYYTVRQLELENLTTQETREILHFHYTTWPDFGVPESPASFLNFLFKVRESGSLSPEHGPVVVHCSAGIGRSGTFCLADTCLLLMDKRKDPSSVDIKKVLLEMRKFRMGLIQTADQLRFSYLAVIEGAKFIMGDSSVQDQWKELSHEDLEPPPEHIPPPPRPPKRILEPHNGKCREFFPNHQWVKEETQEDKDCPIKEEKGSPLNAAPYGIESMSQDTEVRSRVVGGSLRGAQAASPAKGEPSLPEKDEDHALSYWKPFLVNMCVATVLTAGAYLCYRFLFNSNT
human Protein Tyrosine Phosphatase Non-receptor Type 2 (PTPN2), PTPN2 (gene 5771), sequence (P17706 whole entry, looked up): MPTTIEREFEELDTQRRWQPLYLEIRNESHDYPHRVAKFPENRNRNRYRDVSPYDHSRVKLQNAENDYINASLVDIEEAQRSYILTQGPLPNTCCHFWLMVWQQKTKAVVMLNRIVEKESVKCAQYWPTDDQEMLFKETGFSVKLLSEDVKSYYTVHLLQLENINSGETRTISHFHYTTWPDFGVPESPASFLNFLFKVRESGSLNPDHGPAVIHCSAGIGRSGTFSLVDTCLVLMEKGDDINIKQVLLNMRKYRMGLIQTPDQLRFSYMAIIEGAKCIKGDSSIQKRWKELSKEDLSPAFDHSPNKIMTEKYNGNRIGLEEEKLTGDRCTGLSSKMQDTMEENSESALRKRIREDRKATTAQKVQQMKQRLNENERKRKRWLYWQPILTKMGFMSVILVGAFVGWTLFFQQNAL
Tyrosine-protein phosphatase non-receptor type 14 (Homo sapiens), sequence (Q15678 whole entry, looked up): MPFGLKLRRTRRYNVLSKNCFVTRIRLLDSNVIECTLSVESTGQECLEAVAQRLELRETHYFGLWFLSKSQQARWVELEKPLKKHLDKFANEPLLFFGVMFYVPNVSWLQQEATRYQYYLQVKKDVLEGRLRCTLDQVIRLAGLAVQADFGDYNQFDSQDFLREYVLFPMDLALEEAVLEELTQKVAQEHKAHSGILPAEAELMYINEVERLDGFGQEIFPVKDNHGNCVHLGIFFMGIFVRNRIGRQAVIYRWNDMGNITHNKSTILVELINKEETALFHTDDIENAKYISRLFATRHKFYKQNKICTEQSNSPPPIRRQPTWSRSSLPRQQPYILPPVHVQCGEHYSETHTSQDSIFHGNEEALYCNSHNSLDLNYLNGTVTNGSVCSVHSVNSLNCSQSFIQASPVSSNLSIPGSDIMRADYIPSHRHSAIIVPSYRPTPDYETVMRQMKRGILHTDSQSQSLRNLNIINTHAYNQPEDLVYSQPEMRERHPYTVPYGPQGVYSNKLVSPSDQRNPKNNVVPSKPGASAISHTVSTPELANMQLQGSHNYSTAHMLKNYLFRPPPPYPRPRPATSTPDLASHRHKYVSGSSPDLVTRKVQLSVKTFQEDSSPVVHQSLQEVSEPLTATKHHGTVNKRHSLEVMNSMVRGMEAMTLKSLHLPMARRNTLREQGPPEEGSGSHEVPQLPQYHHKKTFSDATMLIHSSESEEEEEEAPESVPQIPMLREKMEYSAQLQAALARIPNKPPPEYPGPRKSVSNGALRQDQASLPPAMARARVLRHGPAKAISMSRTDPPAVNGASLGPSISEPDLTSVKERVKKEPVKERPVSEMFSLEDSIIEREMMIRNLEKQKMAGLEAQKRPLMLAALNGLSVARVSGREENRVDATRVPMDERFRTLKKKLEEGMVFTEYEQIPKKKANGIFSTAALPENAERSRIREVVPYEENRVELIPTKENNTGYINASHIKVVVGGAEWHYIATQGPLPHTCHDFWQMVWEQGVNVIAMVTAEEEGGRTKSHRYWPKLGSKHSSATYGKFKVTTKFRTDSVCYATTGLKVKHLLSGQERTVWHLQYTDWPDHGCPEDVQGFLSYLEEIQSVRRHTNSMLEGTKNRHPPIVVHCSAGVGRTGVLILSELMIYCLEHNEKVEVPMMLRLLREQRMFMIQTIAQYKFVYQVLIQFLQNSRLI
human Matrix Metalloproteinase-2 (MMP2), MMP2 (gene 4313), sequence (P08253 whole entry, looked up): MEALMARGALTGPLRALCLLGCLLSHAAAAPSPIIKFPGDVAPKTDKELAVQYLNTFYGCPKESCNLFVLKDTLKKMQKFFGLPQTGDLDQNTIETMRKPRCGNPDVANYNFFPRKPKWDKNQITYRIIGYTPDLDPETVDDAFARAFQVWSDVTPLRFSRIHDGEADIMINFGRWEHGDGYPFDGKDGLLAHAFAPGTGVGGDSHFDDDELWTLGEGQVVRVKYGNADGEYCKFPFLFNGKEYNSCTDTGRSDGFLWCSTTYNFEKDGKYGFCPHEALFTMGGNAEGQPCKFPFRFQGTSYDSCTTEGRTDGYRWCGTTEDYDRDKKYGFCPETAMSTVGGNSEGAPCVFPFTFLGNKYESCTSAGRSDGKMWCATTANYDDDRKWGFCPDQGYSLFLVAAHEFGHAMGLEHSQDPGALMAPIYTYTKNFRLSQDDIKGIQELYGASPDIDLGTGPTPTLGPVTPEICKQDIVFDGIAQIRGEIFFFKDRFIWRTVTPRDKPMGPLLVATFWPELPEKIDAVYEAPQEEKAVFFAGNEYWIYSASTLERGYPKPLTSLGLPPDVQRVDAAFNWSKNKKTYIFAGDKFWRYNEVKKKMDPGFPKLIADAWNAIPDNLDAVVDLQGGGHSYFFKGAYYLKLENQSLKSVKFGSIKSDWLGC

One test has as its target human Matrix Metalloproteinase-7 (MMP7), MMP7 (gene 4316) (UniProt P09237). The test can be described thus: NVS_ENZ_hMMP7: NovaScreen (NVS) Enzymatic Assay for human Matrix Metalloproteinase-7 (MMP7) (AID 2283183). In a few lines: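 Cell-free fluorescence enzymatic assay read 1 h after compound addition, activity loss analyzed against DMSO. Primary duplicate testing at 25 uM; compounds meeting threshold rerun in singleton concentration-response up to 50 uM.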
`COC(=O)c1c(C(F)F)nc(C(F)(F)F)c(C2=NCCS2)c1CC(C)C`: the outcome was inactive.

For the molecule `CC(C)=CC1C(C(=O)OCc2coc(Cc3ccccc3)c2)C1(C)C` (stereo not given), the AC50 is 6.48 µM (active).

For `N#CN=C1SCCN1Cc1ccc(Cl)nc1`, the molecule was classed as inactive.

For `CCN(CC)c1nc(C)cc(OP(=S)(OC)OC)n1`, the molecule was called inactive.

Take `Clc1nc(Cl)nc(Nc2ccccc2Cl)n1`: the AC50 is 7.57 µM (active).

The target in the next test is human Matrix Metalloproteinase-2 (MMP2), MMP2 (gene 4313) (UniProt P08253). Kind of test: NVS_ENZ_hMMP2: NovaScreen (NVS) Enzymatic Assay for human Matrix Metalloproteinase-2 (MMP2) (AID 2283184). The method in brief:
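Cell-free recombinant MMP2 activity with a fluorescent substrate, read 1 h after dosing. Primary screen in duplicate at 25 uM; actives then run in concentration series; loss of signal fitted versus DMSO.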
As to `CCOC(=O)C(C)OC(=O)c1cc(Oc2ccc(C(F)(F)F)cc2Cl)ccc1[N+](=O)[O-]` (stereo not given), the molecule was classed as inactive.

With `CC1(C)C(C=C(Cl)Cl)C1C(=O)OC(C#N)c1cccc(Oc2ccccc2)c1` (stereo not given), the AC50 was 4.96 µM (active).

In the case of `CC(C)=CC1C(C(=O)OCc2coc(Cc3ccccc3)c2)C1(C)C` (stereo not given), the molecule was classed as inactive.

As to `COC(=O)N(C(=O)N1CO[C@@]2(C(=O)OC)Cc3cc(Cl)ccc3C2=N1)c1ccc(OC(F)(F)F)cc1`, the AC50 was 9.53 µM (active).

In the case of `CS(=O)(=O)c1ccc(C(=O)C2C(=O)CCCC2=O)c([N+](=O)[O-])c1`, the AC50 is 1.59 µM (active).

In a further test the target is human Matrix Metalloproteinase-9 (MMP9), MMP9 (gene 4318) (UniProt P14780). Kind of test: NVS_ENZ_hMMP9: NovaScreen (NVS) Enzymatic Assay for human Matrix Metalloproteinase-9 (MMP9) (AID 2283190).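 Also: cell-free recombinant MMP9 protease activity read by fluorescent substrate signal; active means inhibition seen as loss of fluorescence signal versus DMSO.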 The method in brief: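 Inhibition was scored as loss of fluorescence signal against DMSO controls. The recombinant protease was exposed to chemicals for 1 hour before reading; initial testing used 25 uM in duplicate.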
human Matrix Metalloproteinase-9 (MMP9), MMP9 (gene 4318), sequence (P14780 whole entry, looked up): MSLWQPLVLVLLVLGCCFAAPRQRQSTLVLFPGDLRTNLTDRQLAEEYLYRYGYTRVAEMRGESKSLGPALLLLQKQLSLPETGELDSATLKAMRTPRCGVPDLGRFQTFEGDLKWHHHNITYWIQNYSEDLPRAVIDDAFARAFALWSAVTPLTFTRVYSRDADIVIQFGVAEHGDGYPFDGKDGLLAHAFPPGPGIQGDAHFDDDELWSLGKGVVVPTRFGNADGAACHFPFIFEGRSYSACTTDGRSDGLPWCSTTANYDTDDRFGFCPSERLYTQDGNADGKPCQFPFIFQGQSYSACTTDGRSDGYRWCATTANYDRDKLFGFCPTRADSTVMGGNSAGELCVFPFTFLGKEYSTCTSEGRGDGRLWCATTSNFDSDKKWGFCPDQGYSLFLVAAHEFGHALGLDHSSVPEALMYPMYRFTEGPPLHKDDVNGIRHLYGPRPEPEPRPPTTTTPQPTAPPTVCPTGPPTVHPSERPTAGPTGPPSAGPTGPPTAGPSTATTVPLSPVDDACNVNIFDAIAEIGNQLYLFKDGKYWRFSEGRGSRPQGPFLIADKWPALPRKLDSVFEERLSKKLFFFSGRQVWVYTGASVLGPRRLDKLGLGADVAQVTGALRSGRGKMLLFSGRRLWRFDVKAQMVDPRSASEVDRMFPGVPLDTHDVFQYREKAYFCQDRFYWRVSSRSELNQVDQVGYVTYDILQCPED
On to `COP(=S)(OC)SCn1nnc2ccccc2c1=O`, for which the outcome was inactive.

For the molecule `COC(=O)NC(=S)Nc1ccccc1NC(=S)NC(=O)OC`, the result was inactive.

For `CC1(C)C(C=C(Cl)Cl)C1C(=O)OC(C#N)c1cccc(Oc2ccccc2)c1` (stereo not given), the half-maximal activity concentration (AC50) was 13.4 µM (active).

Take `CCN(CC)C(=O)C(C)Oc1cccc2ccccc12` (stereo not given): the call was inactive.

Take `CCN(CC)c1nc(C)cc(OP(=S)(OC)OC)n1`: the molecule was called inactive.

The next test deals with human Phosphodiesterase 4A1 (PDE4A1), PDE4A (gene 5141) (UniProt P27815). Kind of test: NVS_ENZ_hPDE4A1: NovaScreen (NVS) Enzymatic Assay for human Phosphodiesterase 4A1 (PDE4A1) (AID 2283191). In a few lines: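 Cell-free recombinant human PDE4A1 with fluorescent substrate; product separated by electrophoretic mobility shift, 1 h. Screened at 25 uM, then up to 50 uM in concentration-response; loss of signal fitted against DMSO.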
human Phosphodiesterase 4A1 (PDE4A1), PDE4A (gene 5141), sequence (P27815 whole entry, looked up): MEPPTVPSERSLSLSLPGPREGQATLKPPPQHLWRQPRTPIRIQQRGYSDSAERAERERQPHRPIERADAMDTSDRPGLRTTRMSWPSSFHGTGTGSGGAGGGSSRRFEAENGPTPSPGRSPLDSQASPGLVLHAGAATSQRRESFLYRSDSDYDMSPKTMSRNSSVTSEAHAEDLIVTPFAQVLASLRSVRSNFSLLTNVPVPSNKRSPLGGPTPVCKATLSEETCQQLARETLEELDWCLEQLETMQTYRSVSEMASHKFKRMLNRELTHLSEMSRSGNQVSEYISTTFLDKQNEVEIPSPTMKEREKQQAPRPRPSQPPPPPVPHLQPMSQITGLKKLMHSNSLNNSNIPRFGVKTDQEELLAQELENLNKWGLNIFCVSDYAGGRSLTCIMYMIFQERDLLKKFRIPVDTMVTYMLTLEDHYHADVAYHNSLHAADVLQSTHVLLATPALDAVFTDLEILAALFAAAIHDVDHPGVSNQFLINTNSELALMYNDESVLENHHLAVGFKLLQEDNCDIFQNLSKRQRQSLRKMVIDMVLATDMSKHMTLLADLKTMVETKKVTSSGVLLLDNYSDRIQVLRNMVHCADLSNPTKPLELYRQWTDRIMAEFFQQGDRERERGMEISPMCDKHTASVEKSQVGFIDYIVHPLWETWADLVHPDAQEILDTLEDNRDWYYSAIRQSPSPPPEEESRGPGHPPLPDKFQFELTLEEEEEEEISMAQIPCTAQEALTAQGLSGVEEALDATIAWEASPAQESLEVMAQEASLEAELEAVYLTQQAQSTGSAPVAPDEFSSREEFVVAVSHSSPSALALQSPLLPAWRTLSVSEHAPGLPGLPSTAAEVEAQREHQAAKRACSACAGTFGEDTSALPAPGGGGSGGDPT
On to `COC(=O)NC(=S)Nc1ccccc1NC(=S)NC(=O)OC`, for which the molecule was classed as inactive.

For the molecule `CCC(C)n1c(=O)[nH]c(C)c(Br)c1=O` (stereo not given), the AC50 is 25 µM (active).

For the molecule `CC(C)Nc1nc(Cl)nc(NC(C)C)n1`, the AC50 was 1 µM (active).

As for `CCN(CC)c1nc(C)cc(OP(=S)(OC)OC)n1`, the concentration at half-maximal activity (AC50) is 25 µM (active).

For `COP(=S)(OC)Oc1ccc([N+](=O)[O-])c(C)c1`, the molecule was called inactive.

In the case of `CCOP(=O)(OCC)Oc1nc(Cl)c(Cl)cc1Cl`, the AC50 is 25 µM (active).

On to `CCNP(=S)(OC)O/C(C)=C/C(=O)OC(C)C` (stereo not given), for which the AC50 was 19.5 µM (active).

A further test addresses human Phosphodiesterase 5 (PDE5), PDE5A (gene 8654) (UniProt O76074). Kind of test: NVS_ENZ_hPDE5: NovaScreen (NVS) Enzymatic Assay for human Phosphodiesterase 5 (PDE5) (AID 2283194). The method in brief: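 Recombinant human PDE5 with specific substrate, read 1 h after dosing by fluorescence with electrophoretic mobility-shift separation of substrate and product. Initial single-concentration duplicate screen at 25 uM, actives followed in concentration series; loss of activity versus DMSO.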
On to `COP(=S)(OC)SCn1nnc2ccccc2c1=O`, for which the AC50 is 4.85 µM (active).

For the molecule `CC(C)Nc1nc(Cl)nc(NC(C)C)n1`, the outcome was inactive.

For the molecule `Cc1nc(N(C)C)nc(OC(=O)N(C)C)c1C`, the molecule was classed as inactive.

On to `CCOP(=O)(OCC)Oc1nc(Cl)c(Cl)cc1Cl`, for which the call was inactive.

Turning to `Cc1cnc(C2=NC(C)(C(C)C)C(=O)N2)c(C(=O)O)c1` (stereo not given), the call was inactive.

The next test has as its target Serine/threonine-protein phosphatase PP1-alpha catalytic subunit (Homo sapiens) (UniProt P62136). Kind of test: NVS_ENZ_hPPP1CA: NovaScreen (NVS) Enzymatic Assay for human Protein Phosphatase 1 Aatalytic subunit Alpha (PPP1CA) (AID 2283200). In a few lines: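 Recombinant enzyme activity read by fluorescence with electrophoretic mobility shift separating substrate from product, 1.33 h after dosing; loss of signal vs DMSO baseline. Primary screen in duplicate at 25 uM; actives retested in concentration-response up to 50 uM.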
Take `O=P(O)(O)CCCl`: the half-maximal activity concentration (AC50) was 9.89 µM (active).

Consider `CCNC(=O)NC(=O)C(C#N)=NOC`, for which the outcome was inactive.

Take `CC(C)NC(=O)N1CC(=O)N(c2cc(Cl)cc(Cl)c2)C1=O`: the molecule was called inactive.

The next test deals with human Protein Tyrosine Phosphatase Non-receptor Type 1 (PTPN1), PTPN1 (gene 5770) (UniProt P18031). Kind of test: NVS_ENZ_hPTPN1: NovaScreen (NVS) Enzymatic Assay for human Protein Tyrosine Phosphatase Non-receptor Type 1 (PTPN1) (AID 2283201). In a few lines:
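Cell-free fluorogenic-substrate activity assay on recombinant enzyme, read 1.33 h after dosing by fluorescence and electrophoretic mobility shift; loss of signal vs DMSO baseline. Primary screen in duplicate at 25 uM, hits then run in concentration-response up to 50 uM.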
As for `CCOc1nc(F)cc2nc(S(=O)(=O)Nc3c(Cl)cccc3Cl)nn12`, the call was inactive.

With `Nc1c(Cl)c(Cl)nc(C(=O)O)c1Cl`, the outcome was inactive.

Take `Nc1cnn(-c2ccccc2)c(=O)c1Cl`: the result was inactive.

For the molecule `CN=C=S`, the molecule was classed as inactive.

With `N#Cc1c[nH]cc1-c1cccc2c1OC(F)(F)O2`, the outcome was inactive.

With `CC(C)N1C(=O)N(c2ccccc2)CSC1=NC(C)(C)C`, the molecule was called inactive.

Turning to `CCCC(=NOCC)C1=C(O)CC(CC(C)SCC)CC1=O` (stereo not given), the result was inactive.

A further test deals with human Phosphatase and Tensin Homolog (PTEN), PTEN (gene 5728) (UniProt P60484). The test can be described thus: NVS_ENZ_hPTEN: NovaScreen (NVS) Enzymatic Assay for human Phosphatase and Tensin Homolog (PTEN) (AID 2283203). The method in brief: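 Cell-free recombinant human PTEN with fluorescent substrate; product separated by electrophoretic mobility shift and read by fluorescence 1 h after dosing. Primary screen in duplicate at 25 uM, actives followed in concentration series versus DMSO.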
With `CCOc1nc(F)cc2nc(S(=O)(=O)Nc3c(Cl)cccc3Cl)nn12`, the AC50 was 29.9 µM (active).

Regarding `N#CN=C1SCCN1Cc1ccc(Cl)nc1`, the molecule was called inactive.

Consider `O=C1C2CC=CCC2C(=O)N1SC(Cl)(Cl)Cl` (stereo not given), for which the AC50 is 23 µM (active).

As for `CCCC(=NOCC)C1=C(O)CC(CC(C)SCC)CC1=O` (stereo not given), the AC50 is 18.2 µM (active).

For another test, the target named is Tyrosine-protein phosphatase non-receptor type 14 (Homo sapiens) (UniProt Q15678). The test can be described thus: NVS_ENZ_hPTPN14: NovaScreen (NVS) Enzymatic Assay for human Protein Tyrosine Phosphatase Non-receptor Type 14 (PTPN14) (AID 2283206). In a few lines:
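Cell-free recombinant human PTPN14 with fluorescent substrate, read 0.5 h after dosing by fluorescence and electrophoretic mobility shift separating substrate from product. Primary screen at 25 uM in duplicate; hits run to 50 uM maximum; loss of signal versus DMSO.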
Take `COP(=S)(OC)SCn1nnc2ccccc2c1=O`: the molecule was called inactive.

Regarding `O=C1C2CC=CCC2C(=O)N1SC(Cl)(Cl)Cl` (stereo not given), the molecule was classed as inactive.

Consider `COP(=S)(OC)Oc1ccc([N+](=O)[O-])c(C)c1`, for which the molecule was called inactive.

For `CS(=O)(=O)c1cc(C(F)(F)F)ccc1C(=O)c1cnoc1C1CC1`, the molecule was called inactive.

`CCOP(=O)(OCC)Oc1nc(Cl)c(Cl)cc1Cl`: the molecule was called inactive.

A further test addresses human Protein Tyrosine Phosphatase Non-receptor Type 2 (PTPN2), PTPN2 (gene 5771) (UniProt P17706). Kind of test: NVS_ENZ_hPTPN2: NovaScreen (NVS) Enzymatic Assay for human Protein Tyrosine Phosphatase Non-receptor Type 2 (PTPN2) (AID 2283207). In a few lines:
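Cell-free recombinant enzyme with fluorescent substrate, product separated by electrophoretic mobility shift; read 1 h after dosing. Primary screen single concentration (25 uM) in duplicate; actives followed in concentration series; loss of signal versus DMSO.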
Turning to `CCOC(=O)C(C)OC(=O)c1cc(Oc2ccc(C(F)(F)F)cc2Cl)ccc1[N+](=O)[O-]` (stereo not given), the result was inactive.

Consider `CCN(CC)C(=O)C(C)Oc1cccc2ccccc12` (stereo not given), for which the result was inactive.

With `CN/C(=N\[N+](=O)[O-])NCc1cnc(Cl)s1`, the result was inactive.

For the molecule `N#CN=C1SCCN1Cc1ccc(Cl)nc1`, the outcome was inactive.

For the molecule `O=C1C2CC=CCC2C(=O)N1SC(Cl)(Cl)Cl` (stereo not given), the AC50 is 46.9 µM (active).

With `CCCC(=NOCC)C1=C(O)CC(CC(C)SCC)CC1=O` (stereo not given), the outcome was inactive.

In a further test the target is human Protein Tyrosine Phosphatase Receptor Type B (PTPRB), PTPRB (gene 5787) (UniProt P23467). The test can be described thus: NVS_ENZ_hPTPRB: NovaScreen (NVS) Enzymatic Assay for human Protein Tyrosine Phosphatase Receptor Type B (PTPRB) (AID 2283211). In a few lines:
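Recombinant human PTPRB with a fluorescent substrate, product separated by electrophoretic mobility shift; read 1 h after dosing. Primary screen in duplicate at 25 uM; actives then retested in concentration series; loss of signal versus DMSO.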
Regarding `O=c1n(Cl)c(=O)n(Cl)c(=O)n1Cl`, the outcome was inactive.

For `N#Cc1c(Cl)cccc1Cl`, the molecule was called inactive.

Regarding `CCCC(=NOCC)C1=C(O)CC(CC(C)SCC)CC1=O` (stereo not given), the call was inactive.
